The record followed here is PubChem BioAssay (NCATS).

Inconclusive results are not listed. Entries that show only a call come without a potency. A number with no mark means an inactive call. Active and inactive are the calls of the source. The call rests on the fitted dose curve; in most records, active means well fitted inhibition curve with a large enough effect; inconclusive means small, poorly fitted or top-dose-only effect; inactive means flat fitted curve, though single readings scatter.
Potency means the concentration at half of the fitted maximal effect.

This assay is described as follows: P-glycoprotein substrates identified in KB-8-5-11 adenocarcinoma cell line, qHTS therapeutic library screen (AID 1346987). Further: nearly all actives have a fitted effect of over 65% in size. Conditions: KB-8-5-11 (P-gp overexpressing) viability, CellTiter-Glo, 72 h; series mostly up to 44.5 µM. From the text: The ATP-binding cassette transporters P-glycoprotein (P-gp) is known to limit brain penetration of many chemotherapy drugs. […] As such, we developed a high-throughput screen (HTS) to identify substrates of P-gp from a series of chemical libraries including the National Center for Advancing Translational Sciences Pharmaceutical Collection NPC, 2,816 compounds), testing a total of 10,804 compounds, most of which have known mechanisms of action. We used the CellTiter-Glo viability assay to test library compounds against the parental KB-3-1 human cervical adenocarcinoma cell line and the colchicine-selected sub-line KB-8-5-11 that over-expresses P-gp. KB-8-5-11 cells were also tested in the presence of a P-gp inhibitor (tariquidar) to assess reversability of transporter-mediated resistance. Of the tested compounds, a total of 90 P-gp substrates were identified including 55 newly identified P-gp substrates. Substrates were confirmed using an orthogonal killing assay against HEK-293 cells transfected with P-gp. As exemplars, we confirmed that […] (cyclin-dependent kinase inhibitor); AT9283, (Janus kinase 2/3 inhibitor); ispinesib (kinesin spindle protein inhibitor); gedatolisib (PKI-587, phosphoinositide 3-kinase/mammalian target of rampamycin inhibitor); GSK-690693 (AKT inhibitor); and KW-2478 (heat shock protein 90 inhibitor) were substrates , and direct ATPase stimulation was assessed. ABCG2 was also found to confer high levels of resistance to AT9283, GSK-690693 and gedatolisib, while ispinesib, AT7519 and KW-2478 were weaker substrates.
The HeLa derivative cell line, KB-3-1, and its colchicine-selected, P-gp-overexpressing subline, KB-8-5-11 were maintained in DMEM with 10% FCS and Pen/Strep with glutamine at 37 degree C in 5% CO2. For KB-8-5-11 cells, colchicine was added to the medium at a concentration of 100 ng/mL. HEK-293 cells transfected with empty vector (pcDNA) or vector containing human ABCB1 (MDR-19) or ABCG2 (R-5) have been described previously (Robey, Lin, Qiu, Chan & Bates, 2011) and were maintained in EMEM supplemented with 10% FCS, Pen/Strep and glutamine with 2 mg/ml G418 to select for the expression of the transporter. Cultures were confirmed to be free of mycoplasma infection using the MycoAlert Mycoplasma Detection Kit (Lonza, Walkersville, MD). For the screen, assay medium was identical to culture medium except for KB-8-5-11 where colchicine was excluded from the medium.
All cell lines were plated into 1536-well plates at 500 cells/well in 5 uL media. Compounds were then pinned in dose-response using a 1536-head pin tool (Kalypsis, San Diego, CA) and plates were incubated at 37 degree C in 5% CO2 for an additional 72 h. CellTiter-Glo reagent (Promega) was dispensed into the wells, incubated for 5 min and luminescence was read on a ViewLux instrument (Perkin-Elmer). Cytotoxic compounds were defined as those that yielded a curve class of -1.1, -1.2, -2.1, -2.2, -2.3, or -2.4, a maximum response of >50% and an AC50 of < 10 uM. Cherry-picked hits from screening analysis were tested with both the KB pair of cell lines, and the pcDNA (empty vector control) and MDR-19 (P-gp overexpressing) pair were tested, in the absence and presence of tariquidar.
`CC(C)C(C#N)O[C@@H]1O[C@H](CO[C@@H]2OC[C@](O)(CO)[C@H]2O)[C@@H](O)[C@H](O)[C@H]1O` (stereo not given in full): the Potency result was “inactive”. In the case of `CC12CCC3C(C)(C)C(O)CCC3(C)C1Cc1c(oc(C(=O)O)cc1=O)O2` (stereo not given), the Potency result is “inactive”.

`CCOc1ccc(C(Nc2ccccn2)c2ccc3ccc(C)nc3c2O)cc1C` (stereo not given): the Potency result is “inactive”. Take `CCCOc1ccn2c(C(C)=O)cc(-c3ccccc3S(C)(=O)=O)c2c1`: the Potency entry was “inactive”. The same measure, in the same setting: the entry for `CCNC(=O)CCC/C=C\C[C@@H]1[C@@H](/C=C/C(O)CCc2ccccc2)[C@@H](O)C[C@@H]1O` (stereo not given in full) is “inactive”. For `CCC(C)(O)C(O)C(=O)OCc1ccc(O[C@@H]2O[C@H](CO)[C@@H](O)[C@H](O)[C@H]2O)cc1` (stereo not given in full), the Potency entry was “inactive”. With `c1ccc(C(OC2CCN(CCCc3nn[nH]n3)CC2)c2ccccc2)cc1`, the Potency entry is “inactive”. Turning to `O=C1C[C@@H](c2ccc(O)cc2)Oc2cc(O)ccc21`, the Potency entry was “inactive”. The same measure, in the same setting: the entry for `O=C(O)Cc1nn(Cc2nc3cc(C(F)(F)F)ccc3s2)c(=O)c2nccnc12` is “inactive”; for `CC1=C2[C@@H]([C@H](C)CC[C@H]2/C=C(\C)C(=O)O)[C@H](O)C1` it is “inactive”; for `C/C=C1/[C@H](O[C@@H]2O[C@H](CO)[C@@H](O)[C@H](O)[C@H]2O)OC=C(C(=O)OC)[C@H]1CC(=O)O[C@@H]1O[C@H](CO)[C@@H](O)[C@H](O)[C@H]1O` it is “inactive”. As to `CC1CC(O)C2(C)C(C(=O)O)=CCCC2C1(C)CCc1ccoc1` (stereo not given), the Potency entry is “inactive”. `CC(C)=CCC/C(C)=C/CC/C(C)=C/CC[C@]1(C)CCc2cc(O)cc(C)c2O1`: the Potency entry was “inactive”.

As to `COc1ccc2cc(OCC3(C(=O)O)CN(C(=O)c4ccc(F)cc4)C3)ccc2c1`, the Potency result is “inactive”.

Turning to `c1ccc(Cc2ncc3c(n2)CCNCC3)cc1`, the Potency result was “inactive”. For `CCCCC(C)(O)C/C=C/[C@H]1[C@H](O)CC(=O)[C@@H]1CCCCCCC(=O)OC` (stereo not given in full), the Potency entry is “inactive”. For the compound `CC1(C)C(C=C(Cl)Cl)C1C(=O)OCc1cccc(Oc2ccccc2)c1` (stereo not given), the Potency result is “inactive”. For the compound `C=C[C@@]1(C)CC(=O)C2[C@](C)(O1)[C@@H](OC(C)=O)[C@@H](O)[C@H]1C(C)(C)CCC[C@]21C` (stereo not given in full), the activity change, negative = cytotoxicity was 9.24% [at 9.29 µM].

Turning to `Cn1ccnc1CCOC(c1cc2nccc(C(=O)O)c2[nH]1)c1ccccc1Cl` (stereo not given), the Potency result was “inactive”. Still for that read-out and setting: the entry for `CC1(C)S[C@@H]2[C@H](NC(=O)Cc3ccccc3)C(=O)N2[C@H]1C(=O)O` is “inactive”; for `CC(C)[C@H]1CCC(CO)=C[C@@H]1/C=C(\CO)C(=O)O` it is “inactive”. Consider `CC(=O)OC[C@@]12[C@H](O)C[C@]3(C)C(=CCC4[C@@]5(C)CC[C@H](O[C@@H]6O[C@H](C(=O)O)[C@@H](O[C@@H]7O[C@H](CO)[C@@H](O)[C@H](O)[C@H]7O)[C@H](O)[C@H]6O[C@@H]6O[C@H](CO)[C@@H](O)[C@H](O)[C@H]6O)[C@](C)(CO)C5CC[C@]43C)[C@@H]1CC(C)(C)[C@@H](OC(C)=O)[C@@H]2O` (stereo not given in full), for which the activity change, negative = cytotoxicity was 4.33% [at 9.29 µM]. As for `CC1=C2C(=O)O[C@@H](c3ccoc3)[C@]2(C)CCC1`, the Potency entry is “inactive”. For `CC(=O)N[C@@H](CC(=O)N[C@@H](CCC(=O)O)C(=O)O)C(=O)O`, the Potency entry is “inactive”. `O=C(COc1ccc(Cl)cc1)NC1CCC(NC(=O)COc2ccc(Cl)cc2)CC1` (stereo not given): the Potency result is “inactive”. In the case of `C=C1C[C@]23C[C@H]1CC[C@H]2[C@@]12C=C[C@H](O)[C@@](C)(C(=O)O1)[C@H]2[C@@H]3C(=O)O`, the Potency entry was “inactive”. As for `COc1cc(/C=C/C(=O)OC2CC(OC(C)=O)C(OC(C)=O)C3C2CCC2C(=O)OC(c4ccoc4)CC23C)ccc1O[C@@H]1O[C@H](CO)[C@@H](O)[C@H](O)[C@H]1O` (stereo not given in full), the Potency entry was “inactive”.

For the compound `CCCCCCCCCCCCCCCCCCOP(=O)([O-])OC1CC[N+](C)(C)CC1`, the Potency entry was “inactive”. As for `OC[C@H]1O[C@@H](n2cnc3c2NC=NC[C@H]3O)C[C@@H]1O`, the Potency result was “inactive”. With `COc1cc(/C=C/C(=O)OC[C@H]2O[C@H](O[C@]3(CO)O[C@H](CO)[C@@H](O)[C@@H]3O)[C@H](O)[C@@H](O)[C@@H]2O)cc(OC)c1O`, the Potency result is “inactive”.

For `C/C=C/C=C/C=C/C(=O)O[C@@H]1C=C(CO)C(O)(C(=O)O)[C@@]2(C)CCCC(C)(C)[C@H]12` (stereo not given in full), the Potency result is “inactive”.

As to `CC(CCC1C(C(=O)O)=CC(=O)CC1(C)C)O[C@@H]1O[C@H](CO)[C@@H](O)[C@H](O)[C@H]1O` (stereo not given in full), the Potency entry is “inactive”. In the case of `CC[C@H]1OC(=O)[C@H](C)[C@@H](O[C@H]2C[C@@](C)(OC)[C@@H](O)[C@H](C)O2)[C@H](C)[C@@H](O[C@@H]2O[C@H](C)C[C@H](N(C)C)[C@H]2O)[C@@](C)(O)C[C@@H](C)[C@@H]2N[C@@H](COCCOC)OC([C@H]2C)[C@]1(C)O`, the Potency entry was “inactive”. Same read-out and setting: with `CC(C)C1(O[C@@H]2O[C@H](CO)[C@@H](O)[C@H](O)[C@H]2O)CC=C(CO)CC1` (stereo not given in full) the entry was “inactive”; with `CCCCC(CC)COC(=O)CC(C(=O)OCC(CC)CCCC)S(=O)(=O)O` (stereo not given), “inactive”. `O=C(NCc1ccc(OC(F)(F)F)cc1)C1c2ccccc2C(=O)N1C1CCOCC1` (stereo not given): the Potency entry was “inactive”.

Turning to `CC1(CO)CC[C@]2(C(=O)O[C@@H]3O[C@H](CO)[C@@H](O)[C@H](O)[C@H]3O)CC[C@]3(C)C(=CCC4[C@@]5(C)C[C@H](O)[C@H](O[C@@H]6OC[C@@H](O)[C@H](O)[C@H]6O)[C@@](C)(CO)C5CC[C@]43C)C2C1` (stereo not given in full), the outcome was “inactive [at 9.29 µM]”. `CC1(C)CCC[C@@]2(C)[C@H]1[C@H](O)C=C1COC(=O)[C@@]12O`: the Potency entry was “inactive”. Turning to `Cc1cc(Nc2ncc(Cl)c(Nc3ccccc3S(=O)(=O)C(C)C)n2)c(OC(C)C)cc1C1CCNCC1`, the Potency is 6.51 µM (active). On the same count and under the same terms, the entry for `CC(=O)c1c(O)cc2cccc3c2c1CC(C)(O)O3` (stereo not given) is “inactive”.
